BCLXL inh = inhibitors of human Bcl-xL, primary screen, biochemical, fluorescence polarization, HTS; GST-Bcl-xL / FITC-Bim BH3 peptide fluorescence polarization; AID 2129, 2009; hit rate 0.7% among 320,000; inhibition, % at 10.9 µM;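 active = inhibition above the mean of all tested compounds plus 3 SD, cutoff set per campaign, cut at about 30% in these data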;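 also: 0% = DMSO wells and 100% = unlabeled Bim-BH3 peptide competitor; inhibitors lower millipolarization by displacing the labeled peptide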
Target sequence (Q07817 whole entry, looked up): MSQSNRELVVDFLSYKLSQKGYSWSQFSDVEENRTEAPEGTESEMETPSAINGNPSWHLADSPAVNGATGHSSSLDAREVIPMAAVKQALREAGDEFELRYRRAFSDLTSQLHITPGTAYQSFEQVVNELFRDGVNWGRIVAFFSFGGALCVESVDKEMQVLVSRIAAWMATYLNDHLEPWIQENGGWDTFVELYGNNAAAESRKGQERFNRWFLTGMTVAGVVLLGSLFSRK
MEX-5 binding = MEX-5 zinc finger RNA-binding disruptors – biochemical, C. elegans, fluorescence polarization, MLPCN library, primary screen | AID 1832, 2009 | Zinc finger protein mex-5 (Caenorhabditis elegans), Q9XUB2 | MEX-5/FITC-TCR2 RNA binding; active compounds read low | hit rate 0.38% among 300,000 | activity score (negative = inhibition of binding), % at 10 µM;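 active = inhibition past about -25% in most replicates, and total fluorescence under double the plate's negative control median, limit read from the data; inconclusive = replicates evenly split on the limit, or fluorescence at least double controls; inactive = too little inhibition in most replicates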;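 also: 0% = DMSO and -100% = 5 µM competing unlabeled TCR2 RNA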
EBV gp42 inh = Epstein-Barr virus gp42 inhibitors, primary screen, biochemical, uHTS, fluorescence polarization; Glycoprotein 42 (Epstein-Barr virus (strain AG876)), Q1HVG2; Fluorescence polarization binding assay, mP read-out; inhibition, % (tested at 21.74 µM); hit rate 0.42% among 220,000; in the data active = inhibition above about 50%
Target sequence (Q1HVG2 whole entry, looked up): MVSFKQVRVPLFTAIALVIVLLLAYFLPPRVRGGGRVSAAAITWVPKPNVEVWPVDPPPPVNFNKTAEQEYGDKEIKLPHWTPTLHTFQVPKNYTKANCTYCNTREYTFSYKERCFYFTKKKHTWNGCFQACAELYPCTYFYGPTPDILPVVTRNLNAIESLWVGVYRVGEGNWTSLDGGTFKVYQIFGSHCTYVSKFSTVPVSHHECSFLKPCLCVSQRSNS
GLD-1 RNA inh = GLD-1/TGE RNA complex disruptors, primary screen, biochemical, fluorescence polarization | Female germline-specific tumor suppressor gld-1 (Caenorhabditis elegans), Q17339 | hit rate 0.44% among 320,000 | purified GLD-1 + fluorescein TGE RNA | inhibition, % at 5.96 µM;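 active = percent inhibition above a per-plate cutoff, the plate mean of test compounds plus 3 SD, cut at about 30% in these data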;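 also: 0% = DMSO wells with GLD-1 and probe and 100% = wells lacking GLD-1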
eLon inh = inhibitors of E. coli Lon protease, primary screen, biochemical, fluorescence polarization | P0A9M0 | hit rate 0.42% among 360,000 | inhibition, % at 7.94 µM | AID 602123, 2011 | purified E. coli Lon protease; in the data active = inhibition above about 13%, passing the limit was not always enough;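 also: 0% = enzyme with probe and DMSO and 100% = no enzyme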
GLD1 RNA confirm = GLD-1/TGE RNA binding inhibitors, retest, confirmation, biochemical, fluorescence polarization, triplicate | shares compounds with GLD-1 RNA inh | inhibition, % at 5.96 µM | hit rate 10% among 550 | GLD-1/FL-TGE RNA fluorescence polarization;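 active = average inhibition across triplicates above the hit cutoff set in the primary screen, cut at about 32% in these data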;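 also: 0% = GLD-1 with RNA probe and DMSO and 100% = wells lacking GLD-1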
* = called active by the depositor; ? = inconclusive; / = not tested or not shown. Hits are enriched below; roughly 1.3% of the tested compounds scored in any of these assays.

SMILES	BCLXL inh	MEX-5 binding	EBV gp42 inh	GLD-1 RNA inh	eLon inh	GLD1 RNA confirm
COc1ccccc1N1CCN(Cc2cc(=O)n3ccsc3n2)CC1	1	-5	-16	8	4	/
Clc1ccccc1/C=N/NC1=Nc2cccc3cccc1c23	23	-5	43	48*	32	22
Cc1ccnc(NC(=O)CCC(=O)N(CC(=O)NCCc2ccccc2)c2ccccc2F)c1	-2	1	/	-1	-9	/
COC(=O)CCC(=O)OC1(C)C(=O)C=C2C=C(C3CC3)N(C3CC3)C=C2C1=O (stereo unspecified)	22	-2	16	16	6	/
Cc1ccc([N+](=O)[O-])cc1N=Nc1c(C)[nH]n(C(N)=S)c1=O	4	2	/	0	1	/
NC(=S)n1[nH]c(-c2ccc([N+](=O)[O-])cc2)c(N=Nc2ccc(Cl)cc2)c1=O	/	/	92*	/	-1	/
CCC12OC(=N)C(C#N)(C1C)C(C#N)(C#N)C(c1ccccc1)O2 (stereo unspecified)	21	-10	9	33*	1	-1
CCOC(=O)c1cc2c(ccn2C)n1CC(=O)N(Cc1ccccc1)c1ccccc1	6	1	8	36*	8	56*
CC(/C=C/c1ccc(N(C)C)cc1)=N\N=C1\NC(=O)CC(C(=O)Nc2ccccc2)S1 (stereo unspecified)	-9	4	-83	33*	-54	-83
NS(=O)(=O)c1ccc2c(c1)C1C=CCC1C(C1CC=CCC1)N2 (stereo unspecified)	46*	0	-2	34*	-18	9
CCC(=O)OCCNc1cc(Sc2nc3ccccc3s2)c2nonc2c1[N+](=O)[O-]	62*	-4	33	38*	-10	25
O=C(CC1N=C2c3ccccc3N=C(SCc3ccc(Cl)cc3)N2C1=O)NCc1ccco1 (stereo unspecified)	24	/	-16	39*	-5	16
O=C(O)c1ccccc1N=Nc1ccc(O)cc1	58*	-19	/	39*	7	33*
N#CC1=C(N)C2=CCCC[C@H]2[C@H](c2cccc(F)c2)C1(C#N)C#N	44*	-14	29	37*	3	1
CCOC(=O)Cn1nc(-c2ccc(F)cc2)cc(Cc2ccccc2)c1=O	-2	1	/	5	1	/
CCCCn1c(N)c(NCCC)c(=O)[nH]c1=O	35*	-11	28	31*	6	9
O=C(OCC(=O)N1CCN(C(=O)c2ccco2)CC1)c1sc2cc(F)ccc2c1Cl	60*	0	0	36*	-9	-5
Cc1cc2ccccc2n1CCNC(=O)c1cccs1	42*	-5	-4	49*	13	6
Cc1ccc(S(=O)(=O)N2CCOCC2)cc1C(=O)N1C(=O)c2cccc(N)c2C1=O	30*	-3	36	32*	0	18
CN1C[C@H](C(=O)NC2(C)OC3(O)[C@@H]4CCCN4C(=O)[C@H](Cc4ccccc4)N3C2=O)CC2c3cccc4[nH]cc(c34)C[C@H]21 (stereo partly specified)	36*	-1	/	33*	14	2
COc1ccc(S(=O)(=O)C(C#N)c2nc3ccccc3nc2N2CCC(C)CC2)cc1 (stereo unspecified)	49*	-47*	/	42*	/	5
CN(C)c1ccc(C(CNC(=O)c2ccc(-c3ccccc3)cc2)N2CCOCC2)cc1 (stereo unspecified)	80*	-3	/	37*	-17	-2
CCCCNS(=O)(=O)c1ccc(Br)cc1N1CCC[C@H]1CO	/	/	/	/	-6	/
CN(CC(=O)Nc1n[nH]c(=S)s1)S(=O)(=O)c1cccc2cccnc12	-4	-9	/	112*	-15	0
CC(=O)C(Sc1nn(C)c(=S)s1)C(=O)Nc1ccccc1 (stereo unspecified)	-13	1	-11	1	-1	/
SMILES	BCLXL inh	MEX-5 binding	EBV gp42 inh	GLD-1 RNA inh	eLon inh	GLD1 RNA confirm
CCOc1ccc2[nH]c(=O)c(CN(Cc3cccs3)Cc3nnnn3C(C)(C)CC)cc2c1	7	1	-4	109*	-9	-5
CC(C(=O)Nc1ccc(C(N)=O)cc1)N1C(=O)c2ccccc2S1(=O)=O (stereo unspecified)	-1	3	/	-2	2	/
CS(=O)(=O)N(CCC(=O)O)Cc1ccccc1	5	1	-9	37*	0	-3
Cc1cccc(S(=O)(=O)C(C#N)c2nc3ccccc3nc2N2CCOCC2)c1 (stereo unspecified)	32*	-72*	-6	41*	6	-2
O=C(N=Nc1c(O)[nH]c2ccccc12)c1cc(-c2ccc(F)cc2)n[nH]1	6	0	61*	10	10	/
CCCN(CCO)C1CCN(CCc2ccccc2)CC1	6	-2	/	10	-3	/
COc1ccc2nc3cc(Cl)ccc3c(Nc3cc(C(C)C)c(O)cc3C)c2c1	-4	-1	15	5	11	/
CC1CCN(C(=O)c2cc3ccccc3cc2O)CC1	1	-1	/	-4	3	/
CCOC(=O)C1CCCN(C(=O)c2cc(F)ccc2C)CC1 (stereo unspecified)	/	/	/	/	2	/
CCN(CC)CCNC(=S)N1CCn2c(nc3ccccc32)C1	2	-2	-1	2	0	/
Nc1cccc2c1C(=O)N(C(=O)c1cccc(S(=O)(=O)N3CCCCCC3)c1)C2=O	28	-1	-3	38*	9	15
Cc1nc(C(F)(F)F)ccc1C(=O)N1CCC1(C)C(=O)NS(=O)(=O)c1ccc(C#N)cc1 (stereo unspecified)	/	/	/	/	6	/
CC(NC(=O)c1ccc(NC(=O)CC2SC(N3CCCC3)=NC2=O)cc1)c1ccc(F)cc1 (stereo unspecified)	6	/	/	3	-12	/
Nc1ccc(O)c2c1C(=O)c1ccccc1C2=O	123*	-9	125*	82*	31	67*
CC(C)CCN1CCN(Cc2ccsc2)CC1CCO (stereo unspecified)	2	-1	-9	-2	-8	/
O=C1NC2c3c(Cl)sc(Cl)c3C(=O)C2O1 (stereo unspecified)	/	/	/	/	18	/
O=C(COC(=O)CCc1c[nH]c2ccccc12)Nc1ccccc1	/	/	/	/	-2	/
CCOC(=O)[C@]12CCCC=C1N(Cc1cccc3ccccc13)C(=O)[C@H](CC(=O)NCCCCc1ccccc1)C2	/	/	/	/	3	/

Compound activity: PubChem BioAssay, several laboratories
